Bioassay records as filed in PubChem BioAssay.
HT1080 IDH1KD tx: HT-1080 IDH1 knockdown cell toxicity (counter line) | actives 2% (n = 360,000) | Potency, µM (doses to about 46.1 µM), usual class: cytotoxic | HT-1080 IDH1 knockdown viability, ATP luminescence, 48 h
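After a 2 h attachment period, IDH1KD HT-1080 cells took pin-transferred compound for 48 h at 37 °C; ATP-based luminescence after 10 min room-temperature reagent incubation reported viability.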
ALOX12 inh: ALOX12 (human) lipoxygenase inhibition | P18054 | purified 12hLO, xylenol orange hydroperoxide absorbance | Potency, µM (series often up to 108 µM), usual class: inhibitors | actives 1.1% (n = 580,000) | AID 1671190
Target sequence (P18054 whole entry, looked up): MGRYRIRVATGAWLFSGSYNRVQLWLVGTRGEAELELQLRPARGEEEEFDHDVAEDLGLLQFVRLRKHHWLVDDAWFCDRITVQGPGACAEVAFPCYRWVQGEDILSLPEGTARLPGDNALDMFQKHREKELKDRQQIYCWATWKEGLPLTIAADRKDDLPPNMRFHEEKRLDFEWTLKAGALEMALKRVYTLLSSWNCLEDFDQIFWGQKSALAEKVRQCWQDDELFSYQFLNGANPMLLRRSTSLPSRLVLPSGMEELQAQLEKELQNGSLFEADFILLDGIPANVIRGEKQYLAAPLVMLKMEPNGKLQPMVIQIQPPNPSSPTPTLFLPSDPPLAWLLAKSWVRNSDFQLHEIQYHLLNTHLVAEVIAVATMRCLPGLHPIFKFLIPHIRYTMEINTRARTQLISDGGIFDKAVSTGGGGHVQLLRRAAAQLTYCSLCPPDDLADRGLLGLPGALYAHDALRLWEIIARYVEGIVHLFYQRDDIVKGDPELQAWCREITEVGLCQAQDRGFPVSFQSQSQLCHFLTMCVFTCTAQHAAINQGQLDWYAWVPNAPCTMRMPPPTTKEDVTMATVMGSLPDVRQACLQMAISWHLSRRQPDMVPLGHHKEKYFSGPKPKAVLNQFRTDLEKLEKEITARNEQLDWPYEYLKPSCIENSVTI
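Purified human 12hLO at 150 nM in 25 mM Hepes, 0.01% Triton X-100, pH 7.0, preincubated 15 min at room temperature with compound. Reaction started with 40 uM arachidonic acid, 30 min at room temperature. Hydroperoxide measured by Fe-xylenol orange, 573/405 nm absorbance ratio.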
DT40 TDP1 no CPT: qHTS for Inhibitors of human tyrosyl-DNA phosphodiesterase 1 (TDP1): qHTS in cells in absence of CPT. actives 15% (n = 420,000). DT40 Tdp1-/- hTDP1 cells, no CPT, ATP luminescence, 48 h. Potency, µM (top dose mostly 46.2 µM), usual class: inhibitors; further: nearly all actives have a fitted effect of over 55% in size
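No-CPT arm: Tdp1-/-;hTDP1 DT40 cells (400/well) plus compounds, incubated ≥48 hr at 37 °C. Readout CellTiter-Glo luminescence.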
TDP1 cell CPT: growth inhibition of DT40 Tdp1-/-;hTDP1 cells with camptothecin (screen for TDP1 inhibitors). chicken DT40 Tdp1-/-;hTDP1 cells + 20 nM CPT, ATP luminescence, 48 h. Potency, µM (series often up to 46.2 µM), actives largely listed as inhibitors. actives 12% (n = 420,000); further: nearly all actives have a fitted effect of over 55% in size
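Chicken DT40 Tdp1-/- cells stably complemented with human TDP1 were seeded at 400 cells/well in medium containing 20 nM camptothecin, exposed to pin-transferred compounds, and grown at 37 °C for at least 48 hr. Viability was read as ATP luminescence.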
IL1B secr inh: blocks inflammasome-driven IL-1 beta release; actives 4.7% (n = 360,000); activity change, % at 57.5 µM; AID 743279; THP-1 LPS/ATP IL-1B secretion, AlphaLISA, 16 h; stronger effect = lower value; in the data active means activity change below about -50%; inconclusive means mostly about -30% to -49%
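Secreted IL-1B measured by AlphaLISA bead assay after 16 h compound exposure of THP-1 cells; compounds (final up to 57.5 uM) added 1 h before LPS (250 ng/mL) and ATP (1.25 mM) stimulation; lower signal means less secretion.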
HT1080-NT tox: kills 2HG-producing HT-1080-NT fibrosarcoma cells; HT-1080-NT fibrosarcoma viability, CellTiter-Glo ATP luminescence, 48 h; Potency, µM (top dose mostly 46.1 µM), hits mostly cytotoxic; actives 1.6% (n = 360,000);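 further: NT is the 2HG producing partner of a matched IDH1 knockdown line; nearly all actives have a fitted effect of over 55% in size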
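Viability by CellTiter-Glo luminescence after 48 h compound exposure at 37C of HT-1080-NT cells (750/well, RPMI, 5% FBS). % activity scaled between DMSO wells and medium-only wells, then curve-fitted and categorized by curve class.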
Each line names hits and unclear results; the compound was inactive in the other large screens. The full list was thinned out, with hits kept by preference. Unless noted, the call rests on the fitted dose curve; in most records, active means well fitted curve in the direction sought with a large enough effect; inconclusive means small, poorly fitted or top-dose-only effect, or another doubt; inactive means no such curve, though single readings can be large; an effect the other way counts as inactive or inconclusive.

Cc1ccc(CNc2nc(CN3CCCCC3c3cccnc3)nc3ccccc23)o1 (configuration not stated)	DT40 TDP1 no CPT inconclusive, TDP1 cell CPT inconclusive (no result: HT1080 IDH1KD tx, IL1B secr inh, HT1080-NT tox)
O=C(Cn1c(=O)ccc2cc(S(=O)(=O)N3CCCC3)ccc21)NCc1ccc(Cl)cc1	DT40 TDP1 no CPT inconclusive, TDP1 cell CPT inconclusive (no result: HT1080 IDH1KD tx, IL1B secr inh, HT1080-NT tox)
COc1ccccc1CNC(=O)CSc1nc2[nH]ncc2c(=O)n1-c1ccccc1	none (no result: HT1080 IDH1KD tx, DT40 TDP1 no CPT, TDP1 cell CPT, IL1B secr inh, HT1080-NT tox)
Cc1cc(C)c(NCC(=O)NNC(=O)c2ccccn2)c(C)c1	none (no result: HT1080 IDH1KD tx, DT40 TDP1 no CPT, TDP1 cell CPT, IL1B secr inh, HT1080-NT tox)
COc1ccc(N2CCN(C(=O)c3cccc(F)c3)CC2)c([N+](=O)[O-])c1	DT40 TDP1 no CPT inconclusive, TDP1 cell CPT inconclusive, IL1B secr inh -52.5
CCOc1ccccc1NC(=O)COC(=O)c1cccc(-c2ccc(OC(C)=O)cc2)c1	DT40 TDP1 no CPT 26µM, TDP1 cell CPT inconclusive
COC(=O)c1ccc(NC(=O)CCc2c(C)nc3c(c(C)nn3C(C)(C)C)c2C)cc1	ALOX12 inh inconclusive, DT40 TDP1 no CPT 18µM, TDP1 cell CPT inconclusive (no result: HT1080 IDH1KD tx, IL1B secr inh, HT1080-NT tox)
COc1ccccc1NC(=O)CSc1nc2c(oc3ccccc32)c(=O)n1-c1ccccc1F	DT40 TDP1 no CPT 9.2µM, TDP1 cell CPT 13µM (no result: HT1080 IDH1KD tx, IL1B secr inh, HT1080-NT tox)
COc1ccc(/C=C/C(=O)Nc2cccc(S(=O)(=O)NC3=NCCCCC3)c2)cc1OC	DT40 TDP1 no CPT 8.2µM, TDP1 cell CPT 15µM
Cc1cc(N2CCN(Cc3nc(C4CC4)no3)CC2)nc(C(C)C)n1	none (no result: HT1080 IDH1KD tx, DT40 TDP1 no CPT, TDP1 cell CPT, IL1B secr inh, HT1080-NT tox)
CCN1CCN(Cc2cc(=O)oc3cc(O)c(Cl)cc23)CC1	none (no result: HT1080 IDH1KD tx, DT40 TDP1 no CPT, TDP1 cell CPT, IL1B secr inh, HT1080-NT tox)
CCNC(=S)N(CCc1ccccc1C)Cc1cc2cc(OC)c(OC)cc2[nH]c1=O	ALOX12 inh inconclusive
Brc1ccccc1-c1nnc2sc(Cc3ccccc3)nn12	IL1B secr inh -56
O=C(Cn1c(=O)oc2cc(S(=O)(=O)NCc3ccccc3)ccc21)NCc1ccccc1Cl	DT40 TDP1 no CPT 9.2µM, TDP1 cell CPT 7.3µM (no result: HT1080 IDH1KD tx, IL1B secr inh, HT1080-NT tox)
O=C(Cn1cc(S(=O)(=O)Cc2cccc(Cl)c2)c2ccccc21)Nc1ccccc1C(F)(F)F	DT40 TDP1 no CPT inconclusive, TDP1 cell CPT 13µM (no result: HT1080 IDH1KD tx, IL1B secr inh, HT1080-NT tox)
COc1ccccc1CC(=O)NCc1nnc2cc(-c3nc(C)no3)ccn12	none (no result: HT1080 IDH1KD tx, DT40 TDP1 no CPT, TDP1 cell CPT, IL1B secr inh, HT1080-NT tox)
COC(=O)c1ccccc1NC(=O)COC(=O)c1ccccc1N=Nc1ccc(N(C)C)cc1	DT40 TDP1 no CPT 16µM, TDP1 cell CPT 16µM
Cc1ccc(Nc2nc(N)nc(CN3CCCCCC3)n2)c(C)c1	DT40 TDP1 no CPT inconclusive, TDP1 cell CPT inconclusive
CC(C)CC(NC(N)=O)C(=O)O (configuration not stated)	none (no result: HT1080 IDH1KD tx, DT40 TDP1 no CPT, TDP1 cell CPT, IL1B secr inh, HT1080-NT tox)
CCCN1CN(Cc2ccco2)c2nc3ccccc3n2C1	DT40 TDP1 no CPT inconclusive, TDP1 cell CPT 15µM
O=[N+]([O-])c1ccc(-c2nc(Nc3ccc(O)cc3)c3ccccc3n2)cc1	ALOX12 inh inconclusive
CCOC(=O)N1CCC2(CC1)C(C#N)=C(N)Oc1c2sc2nc(C)cc(C)c12	HT1080 IDH1KD tx inconclusive, DT40 TDP1 no CPT 16µM, TDP1 cell CPT inconclusive, HT1080-NT tox inconclusive
